# Measured values: PubChem BioAssay
# For part of these data: Results with a measured potency or affinity are listed apart. The list shows a part of the results. Activity calls are given as the source filed them.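 The calls were made as follows, unless noted: active = signal rise over 3 SD above mean of control wells given weak agonist, in both repeats and first screen; inactive = the rest.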
# What was measured:
# [1] = tested on: TRPC4 beta (transient receptor potential cation channel C4), mouse; test: TRPC4 cation channel opening, retest – cell-based, Fluo4 calcium, HEK293 TRPC4beta/mu-opioid, duplicates, 10 µM, confirmation (AID 2426;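 active = fluorescence ratio normalized to control raised more than 50% in primary screen plus both repeat runs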); details: Fluo4 calcium fluorescence, at 10 µM; hits give high values
# [2] = tested on: transient receptor potential cation channel C4 beta (TRPC4), mouse; test: TRPC4 cation channel opening, second retest – cell-based, second round, Fluo4, HEK293 TRPC4beta/mu-opioid, 1 µM, confirmation (AID 2461;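 active = primary screen active and over 50% activation in each of two duplicate runs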); details: Fluo4 calcium fluorescence, at 1 µM; hits give high values
# [3] = tested on: TRPC4 (transient receptor potential cation channel C4 beta), mouse; test: potentiation of DAMGO EC20 TRPC4 response – cell-based, second round, Fluo-4, HEK293 TRPC4beta/mu-opioid, 1 µM, confirmation (AID 2554;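 active = primary screen hit whose fluorescence ratio, in both repeats, exceeds the weak agonist control mean by 3 SD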); details: DAMGO EC20, Fluo-4 calcium flux, at 1 µM; hits give high values
# [4] = tested on: TRPC4 beta (transient receptor potential cation channel C4), mouse; test: potentiation of DAMGO EC20 TRPC4 response – cell-based, Fluo-4, HEK293 TRPC4beta/mu-opioid, confirmation (AID 2555;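 active = primary screen hit whose calcium fluorescence ratio, in both repeats, exceeds the weak agonist control mean by 3 SD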); details: DAMGO EC20, Fluo-4 calcium flux, at 10 µM; hits give high values
# [5] = target: Short transient receptor potential channel 4 (Mus musculus) (UniProt Q9QUQ5); test: blockers of DAMGO-evoked TRPC4 calcium flux – cell-based, Fluo4, HEK293 TRPC4beta/mu-opioid, confirmation (AID 2636;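 active = calcium signal cut by more than 3 SD below the full-agonist control yet still positive, in both repeats and the earlier primary screen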); details: at 10 µM; hits give high values
# Short transient receptor potential channel 4 (Mus musculus), sequence (Q9QUQ5 whole entry, looked up): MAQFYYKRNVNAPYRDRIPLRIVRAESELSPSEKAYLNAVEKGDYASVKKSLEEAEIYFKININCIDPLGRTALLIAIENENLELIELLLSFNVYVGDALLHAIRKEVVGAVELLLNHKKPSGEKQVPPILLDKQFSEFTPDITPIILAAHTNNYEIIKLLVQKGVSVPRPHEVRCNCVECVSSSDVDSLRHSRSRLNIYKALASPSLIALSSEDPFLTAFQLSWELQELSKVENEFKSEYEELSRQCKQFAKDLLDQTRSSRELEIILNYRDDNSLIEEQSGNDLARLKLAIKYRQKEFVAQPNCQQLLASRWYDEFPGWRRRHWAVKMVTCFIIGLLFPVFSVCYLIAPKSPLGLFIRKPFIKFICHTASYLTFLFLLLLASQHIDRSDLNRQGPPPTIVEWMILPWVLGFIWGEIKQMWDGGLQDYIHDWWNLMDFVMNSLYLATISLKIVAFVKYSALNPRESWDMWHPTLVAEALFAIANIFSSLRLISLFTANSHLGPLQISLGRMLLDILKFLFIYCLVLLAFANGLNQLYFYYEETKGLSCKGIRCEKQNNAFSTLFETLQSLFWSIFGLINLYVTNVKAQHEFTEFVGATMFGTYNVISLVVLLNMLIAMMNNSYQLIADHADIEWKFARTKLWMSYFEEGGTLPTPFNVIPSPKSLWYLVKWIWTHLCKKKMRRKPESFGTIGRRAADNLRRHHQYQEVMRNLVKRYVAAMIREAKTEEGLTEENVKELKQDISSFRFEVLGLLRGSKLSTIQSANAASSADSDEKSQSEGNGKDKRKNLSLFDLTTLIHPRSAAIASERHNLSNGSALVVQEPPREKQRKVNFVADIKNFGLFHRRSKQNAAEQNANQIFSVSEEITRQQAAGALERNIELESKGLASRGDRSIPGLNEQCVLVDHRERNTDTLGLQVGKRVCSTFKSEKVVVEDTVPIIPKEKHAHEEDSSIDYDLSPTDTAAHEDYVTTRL
# [6] = target: Short transient receptor potential channel 4 (Mus musculus) (UniProt Q9QUQ5); test: blockers of DAMGO-evoked TRPC4 calcium flux – cell-based, second round, Fluo4, HEK293 TRPC4beta/mu-opioid, 1 µM, confirmation (AID 2637;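 active = calcium signal ratio cut to more than 3 SD under the fully stimulated control mean yet still positive, in both repeats and the primary screen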;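 as to inhibition: percent of integrated ratio relative to wells lacking test compound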); details: at 1 µM; hits give high values
# [7] = target: Short transient receptor potential channel 4 (Mus musculus) (UniProt Q9QUQ5); test: calcium entry via TRPC4 opening agents – cell-based, HEK293 TRPC4/mu-opioid, Fluo-4 calcium, dose response (AID 434937;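 active = primary screen activator hit with a dose response curve and TRPC4 channel activation at any tested dose; inactive = no activation, no dose response, or not a primary hit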)
# [8] = target: Short transient receptor potential channel 4 (Mus musculus) (UniProt Q9QUQ5); test: potentiation of DAMGO-evoked TRPC4 calcium signal – cell-based, HEK293 TRPC4/mu-opioid, Fluo-4 calcium, EC20 DAMGO, dose response (AID 434941;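 active = earlier screen potentiator hit that boosts the TRPC4 ion channel at some dose, with a dose response; inactive = no potentiation, no dose response, or not a prior hit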;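 also: calcium entry triggered by an EC20 dose of DAMGO at the co-expressed mu-opioid receptor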)
# [9] = target: Short transient receptor potential channel 4 (Mus musculus) (UniProt Q9QUQ5); test: block of DAMGO-driven TRPC4 calcium entry – cell-based, HEK293 TRPC4/mu-opioid, Fluo-4 calcium, dose response (AID 434942;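 active = primary screen inhibitor hit that blocks the TRPC4 channel at some tested dose, yielding a dose curve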)
# [10] = target: Short transient receptor potential channel 6 (Mus musculus) (UniProt Q61143); test: TRPC6 blockade by TRPC4 inhibitor hits – cell-based, HEK293, membrane potential dye, duplicate, selectivity assay for TRPC4 inhibitor project, confirmation (AID 434948;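 active = active in primary screen and both duplicates, each dropping signal beyond three positive-control SD with fluorescence still positive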); details: HEK293 TRPC6, membrane potential dye fluorescence, at 10 µM; inhibition: hits give high values, stimulated with maximal-effect acetylcholine unless noted; outcome: stimulated with maximal-effect acetylcholine unless noted
# Short transient receptor potential channel 6 (Mus musculus), sequence (Q61143 whole entry, looked up): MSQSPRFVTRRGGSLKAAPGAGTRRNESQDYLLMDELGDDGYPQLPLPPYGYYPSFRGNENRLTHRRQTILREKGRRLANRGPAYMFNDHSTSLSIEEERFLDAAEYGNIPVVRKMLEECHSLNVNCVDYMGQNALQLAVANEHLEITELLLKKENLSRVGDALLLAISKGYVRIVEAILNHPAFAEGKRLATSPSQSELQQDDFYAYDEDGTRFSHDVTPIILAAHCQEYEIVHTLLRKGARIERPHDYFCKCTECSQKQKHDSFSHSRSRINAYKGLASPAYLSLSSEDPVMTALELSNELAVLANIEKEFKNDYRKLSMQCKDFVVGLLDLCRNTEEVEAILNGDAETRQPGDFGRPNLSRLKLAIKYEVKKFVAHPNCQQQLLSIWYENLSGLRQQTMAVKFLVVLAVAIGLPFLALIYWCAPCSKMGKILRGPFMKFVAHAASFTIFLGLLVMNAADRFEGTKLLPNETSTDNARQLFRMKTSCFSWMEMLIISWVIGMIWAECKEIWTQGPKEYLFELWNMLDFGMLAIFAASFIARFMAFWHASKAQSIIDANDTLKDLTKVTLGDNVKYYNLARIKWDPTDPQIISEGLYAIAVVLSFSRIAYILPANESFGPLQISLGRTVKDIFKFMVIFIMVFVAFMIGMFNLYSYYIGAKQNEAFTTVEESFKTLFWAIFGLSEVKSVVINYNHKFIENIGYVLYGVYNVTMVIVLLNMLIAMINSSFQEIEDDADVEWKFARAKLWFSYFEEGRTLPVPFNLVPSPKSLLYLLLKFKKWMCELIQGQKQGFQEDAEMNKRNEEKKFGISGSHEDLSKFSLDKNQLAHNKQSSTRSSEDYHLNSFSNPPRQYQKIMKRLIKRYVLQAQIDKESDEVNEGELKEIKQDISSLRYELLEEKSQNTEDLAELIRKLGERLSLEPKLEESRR
# [11] = target: Short transient receptor potential channel 6 (Mus musculus) (UniProt Q61143); test: TRPC6 opening by TRPC4 activator hits – cell-based, HEK293, membrane potential dye, duplicate, selectivity assay for TRPC4 activator project, confirmation (AID 434950;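 active = membrane potential signal rise above negative control mean plus 3 SD in both duplicates, also active in the earlier TRPC4 screen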); details: HEK293 TRPC6, membrane potential fluorescence, at 10 µM; activation: hits give high values; outcome: activation
# [12] = target: Short transient receptor potential channel 6 (Mus musculus) (UniProt Q61143); test: positive modulators of mouse TRPC6 channel – HEK293 cells, membrane potential dye, duplicate, selectivity assay for TRPC4 potentiator project, confirmation (AID 434952;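 active = compound raising the membrane signal above positive-control mean plus 3 SD in both repeats, and a primary screen hit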); details: HEK293 TRPC6, membrane potential dye fluorescence, at 10 µM; maximal acetylcholine added after compound unless noted
# [13] = target: Short transient receptor potential channel 4 (Mus musculus) (UniProt Q9QUQ5); test: calcium flux activators in TRPC4/5HT1a cells, counter-screen for TRPC4 activator project, cell-based, second counter screen, HEK293 TRPC4/5HT1a, Fluo-4 (AID 434977;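 active = calcium signal rise above buffer-control mean plus 5 SD in both duplicates, and also a hit in the primary screen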); details: Fluo-4 calcium flux, at 10 µM; hits give high values
# [14] = serotonin-gated TRPC4 signal block – cell-based, second counter screen, HEK293 TRPC4/5HT1a, Fluo-4, counter-screen for TRPC4 inhibitor project, confirmation (AID 434978;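 active = primary screen active whose calcium signal fell more than 3 SD beyond the full-serotonin control mean in both duplicate plates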;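 as to outcome: serotonin given first at submaximal then at maximal dose after compound preincubation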); details: Fluo-4 calcium flux, at 10 µM; inhibition: hits give high values, serotonin added to trigger calcium flux unless noted; outcome: serotonin added to trigger calcium flux unless noted
# [15] = tested on: TRPC4 (mouse), co-expressed with 5HT1a in HEK293; test: enhancement of serotonin-evoked TRPC4 response – cell-based, second counter screen, HEK293 TRPC4/5HT1a, Fluo-4, counter-screen for TRPC4 potentiator project, confirmation (AID 434979); details: Fluo-4 calcium flux, at 10 µM; outcome: serotonin added at its EC20 dose unless noted; potentiation: hits give high values, serotonin added at its EC20 dose unless noted
# [16] = nonspecific calcium rise without TRPC4 – cell-based, HEK293 mu-opioid receptor line, counter-screen for TRPC4 activator project, confirmation (AID 449723;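 active = hit in primary screen, with calcium signal over 5 SD above buffer well mean in both duplicates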;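 also: counter screen cells carry the mu-opioid receptor alone and lack TRPC4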); details: HEK293 mu-opioid cells, Fluo-4 calcium fluorescence, at 10 µM; hits give high values
# [17] = nonspecific potentiation of DAMGO calcium response – cell-based, HEK293 mu-opioid receptor line, counter-screen for TRPC4 allosteric potentiator project, confirmation (AID 449724;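 active = calcium signal rise more than 3 SD above the low-dose agonist control mean, in both duplicate plates and the primary screen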); details: HEK293 mu-opioid receptor cells, Fluo-4 calcium flux, at 10 µM; compound added before EC20 DAMGO stimulus unless noted
# [18] = target: Inward rectifier potassium channel 2 (Mus musculus) (UniProt P35561); test: inhibition of Kir2.1 inward rectifier potassium flux – cell-based, FluxOR thallium flux, duplicate, confirmation (AID 2032;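 active = Primary-screen hit whose thallium flux fell at least 3 control SD below untreated wells in both duplicates, with normal baseline fluorescence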;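 also: 0% = blank wells without stimulus and 100% = stimulated no-compound controls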); details: Kir2.1-expressing cells, FluxOR thallium flux fluorescence, at 10 µM; hits give low values
# Inward rectifier potassium channel 2 (Mus musculus), sequence (P35561 whole entry, looked up): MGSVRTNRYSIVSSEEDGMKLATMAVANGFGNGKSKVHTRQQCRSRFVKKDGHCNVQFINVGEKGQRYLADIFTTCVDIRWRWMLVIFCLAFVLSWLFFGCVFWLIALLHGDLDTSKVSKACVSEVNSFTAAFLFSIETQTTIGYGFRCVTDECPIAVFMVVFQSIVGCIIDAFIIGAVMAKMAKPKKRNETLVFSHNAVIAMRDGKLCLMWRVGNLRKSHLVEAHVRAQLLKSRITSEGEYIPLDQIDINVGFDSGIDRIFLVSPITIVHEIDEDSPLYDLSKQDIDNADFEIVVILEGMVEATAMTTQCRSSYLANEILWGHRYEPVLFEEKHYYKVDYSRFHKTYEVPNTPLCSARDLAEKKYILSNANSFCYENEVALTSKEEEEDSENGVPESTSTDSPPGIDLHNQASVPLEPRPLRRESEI
# [19] = parental HEK293 cell activity, no Kir2.1 – FluxOR thallium flux, duplicate, single concentration, counter-screen for Kir2.1 inhibitor project, confirmation (AID 2105;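 active = dye signal at least 3 control SD above or below untreated wells in both duplicates, raw fluorescence within 3, either direction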); details: parental HEK293 cells, FluxOR thallium flux fluorescence, at 10 µM; 0% = unstimulated blank wells
# [20] = target: Short transient receptor potential channel 6 (Mus musculus) (UniProt Q61143); test: blockers of TRPC6 cation channel activity – HEK293 cells, membrane potential dye, duplicate, confirmation (AID 488960;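 active = fluorescence ratio falls more than 5 SD below the full-stimulation control mean, in both duplicate runs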); details: ACh-evoked depolarization, at 10 µM; hits give high values
structure (smiles),measurement,setting,value
Cc1ccc(-c2nc(N(C)C3CCN(C)CC3)c3ccccc3n2)cc1,outcome,[1],inactive
same,outcome,[2],inactive
same,potentiation,[3],14% (active)
same,potentiation,[4],24% (active)
same,outcome,[5],inactive
same,outcome,[6],inactive
same,outcome,[7],inactive
same,outcome,[8],inactive
same,outcome,[9],inactive
same,outcome,[10],inactive
same,outcome,[11],inactive
same,outcome,[12],inactive
same,outcome,[13],inactive
same,outcome,[14],inactive
same,potentiation,[15],34.7% (active)
same,outcome,[16],inactive
same,outcome,[17],inactive
c1ccc(C2NCc3ccccc3-n3cccc32)cc1 (configuration not stated),"Tl flux remaining, % of negative control (hits give low values)",[18],52% (active)
same,outcome,[19],inactive
Cc1c(P(=S)(c2ccccc2)c2ccccc2)[n+]2ccccc2n1C,outcome,[1],inactive
same,outcome,[2],inactive
same,outcome,[3],inactive
same,outcome,[4],inactive
same,outcome,[5],inactive
same,outcome,[6],inactive
same,outcome,[7],inactive
same,outcome,[8],inactive
same,outcome,[9],inactive
same,outcome,[10],inactive
same,outcome,[11],inactive
same,outcome,[12],inactive
same,outcome,[13],inactive
same,outcome,[14],inactive
same,outcome,[15],inactive
same,outcome,[16],inactive
same,outcome,[17],inactive
CN(C)CCn1cnc2ccccc21,outcome,[1],inactive
same,outcome,[2],inactive
same,outcome,[3],inactive
same,outcome,[4],inactive
same,outcome,[5],inactive
same,outcome,[6],inactive
same,outcome,[7],inactive
same,outcome,[8],inactive
same,outcome,[9],inactive
same,outcome,[10],inactive
same,outcome,[11],inactive
same,outcome,[12],inactive
same,outcome,[13],inactive
same,outcome,[14],inactive
same,potentiation,[15],19.9% (active)
same,outcome,[16],inactive
same,outcome,[17],inactive
COc1ccc(Br)cc1CNCCc1cccc(Cl)c1,"Tl flux remaining, % of negative control (hits give low values)",[18],15.5% (active)
same,outcome,[19],inactive
CC(Cc1ccccc1)NCC(=O)Nc1cc(N(C)C)nc2ccccc12 (configuration not stated),outcome,[1],inactive
same,outcome,[2],inactive
same,outcome,[3],inactive
same,outcome,[4],inactive
same,inhibition,[5],82% (active)
same,outcome,[6],inactive
same,outcome,[7],inactive
same,outcome,[8],inactive
same,outcome,[9],inactive
same,outcome,[10],inactive
same,outcome,[11],inactive
same,outcome,[12],inactive
same,outcome,[13],inactive
same,inhibition,[14],46% (active)
same,outcome,[15],inactive
same,outcome,[16],inactive
same,outcome,[17],inactive
CCOc1cccc(=NC2CCCCC2)c2c(C)[nH]c(C)c12,"Tl flux remaining, % of negative control (hits give low values)",[18],46.5% (active)
same,outcome,[19],inactive
same,outcome,[20],inactive
Oc1c(Br)cc(Br)cc1CN1CCN(Cc2ccccc2)CC1,outcome,[1],inactive
same,outcome,[2],inactive
same,outcome,[3],inactive
same,potentiation,[4],44% (active)
same,outcome,[5],inactive
same,outcome,[6],inactive
same,outcome,[7],inactive
same,outcome,[8],inactive
same,outcome,[9],inactive
same,outcome,[10],inactive [setting not given]
same,outcome,[11],inactive
same,outcome,[12],inactive [setting not given]
same,outcome,[13],inactive
same,outcome,[14],inactive [setting not given]
same,potentiation,[15],20.2% [hits give high values] (active)
same,outcome,[16],inactive
same,outcome,[17],inactive [setting not given]
COc1ccc(Br)cc1CN1CCN(C(=O)Cc2ccccc2)CC1,outcome,[1],inactive
same,outcome,[2],inactive
same,outcome,[3],inactive
same,outcome,[4],inactive
same,inhibition,[5],89% (active)
same,outcome,[6],inactive
same,outcome,[7],inactive
same,outcome,[8],inactive
same,outcome,[10],inactive
same,outcome,[11],inactive
same,outcome,[12],inactive
same,outcome,[13],inactive
same,inhibition,[14],20.6% (active)
same,outcome,[15],inactive
same,outcome,[16],inactive
same,outcome,[17],inactive
COc1ccc(C)cc1NC1=NC(C)(C)CS1,outcome,[1],inactive
same,outcome,[2],inactive
same,outcome,[3],inactive
same,outcome,[4],inactive
same,inhibition,[5],89% (active)
same,inhibition,[6],42% (active)
same,outcome,[7],inactive
same,outcome,[8],inactive
same,outcome,[10],inactive
same,outcome,[11],inactive
same,outcome,[12],inactive
same,outcome,[13],inactive
same,outcome,[14],inactive
same,outcome,[15],inactive
same,outcome,[16],inactive
same,outcome,[17],inactive
COc1ccc(CN2CCCC(C(=O)c3sccc3C)C2)cc1O (configuration not stated),outcome,[1],inactive
same,outcome,[2],inactive
same,outcome,[3],inactive
same,outcome,[4],inactive
same,inhibition,[5],90% (active)
same,outcome,[6],inactive
same,outcome,[7],inactive
same,outcome,[8],inactive
same,outcome,[10],inactive
same,outcome,[11],inactive
same,outcome,[12],inactive
same,outcome,[13],inactive
same,inhibition,[14],21.3% (active)
same,outcome,[15],inactive
same,outcome,[16],inactive
same,outcome,[17],inactive
CCOC(=O)C1(CCc2ccccc2)CCN(Cc2ccco2)CC1,outcome,[1],inactive
same,outcome,[2],inactive
same,outcome,[3],inactive
same,outcome,[4],inactive
same,inhibition,[5],94% (active)
same,outcome,[6],inactive
same,outcome,[7],inactive
same,outcome,[8],inactive
same,outcome,[10],inactive
same,outcome,[11],inactive
same,outcome,[12],inactive
same,outcome,[13],inactive
same,outcome,[14],inactive
same,outcome,[15],inactive
same,outcome,[16],inactive
same,outcome,[17],inactive
Cc1ccsc1C(=O)C1CCCN(Cc2ccccc2O)C1 (configuration not stated),outcome,[1],inactive
same,outcome,[2],inactive
same,outcome,[3],inactive
same,outcome,[4],inactive
same,inhibition,[5],84% (active)
same,outcome,[6],inactive
same,outcome,[7],inactive
same,outcome,[8],inactive
same,outcome,[10],inactive
same,outcome,[11],inactive
same,outcome,[12],inactive
same,outcome,[13],inactive
same,inhibition,[14],44.9% (active)
same,outcome,[15],inactive
same,outcome,[16],inactive
same,outcome,[17],inactive
O=C(Cc1ccccc1)N1CCN(Cc2cccc(Br)c2)CC1,outcome,[1],inactive
same,outcome,[2],inactive
same,outcome,[3],inactive
same,outcome,[4],inactive
same,inhibition,[5],81% (active)
same,outcome,[6],inactive
same,outcome,[7],inactive
same,outcome,[8],inactive
same,outcome,[10],inactive
same,outcome,[11],inactive
same,outcome,[12],inactive
same,outcome,[13],inactive
same,inhibition,[14],37.8% (active)
same,outcome,[15],inactive
same,outcome,[16],inactive
same,outcome,[17],inactive
CCOC(=O)C(O)(c1ccc(NC(=S)NC(=O)c2ccc(Cl)cc2Cl)c(C)c1)C(F)(F)F (configuration not stated),outcome,[1],inactive
same,outcome,[2],inactive
same,outcome,[3],inactive
same,potentiation,[4],31% (active)
same,outcome,[5],inactive
same,outcome,[6],inactive
same,outcome,[7],inactive
same,outcome,[9],inactive
same,outcome,[10],inactive
same,outcome,[11],inactive
same,outcome,[12],inactive
same,outcome,[13],inactive
same,outcome,[14],inactive
same,potentiation,[15],28.1% (active)
same,outcome,[16],inactive
same,outcome,[17],inactive
Clc1ccc(N2CCNCC2)nn1,outcome,[1],inactive
same,outcome,[2],inactive
same,potentiation,[3],14% (active)
same,outcome,[4],inactive
same,outcome,[5],inactive
same,outcome,[6],inactive
same,outcome,[7],inactive
same,outcome,[8],inactive
same,outcome,[9],inactive
same,outcome,[10],inactive
same,outcome,[11],inactive
same,outcome,[12],inactive
same,outcome,[13],inactive
same,outcome,[14],inactive
same,potentiation,[15],16.3% (active)
same,outcome,[16],inactive
same,outcome,[17],inactive
CCOc1c(Cl)cc(CNC(C)C(O)c2ccccc2)cc1OC (configuration not stated),outcome,[1],inactive
same,outcome,[2],inactive
same,outcome,[3],inactive
same,outcome,[4],inactive
same,inhibition,[5],99% (active)
same,outcome,[6],inactive
same,outcome,[7],inactive
same,outcome,[8],inactive
same,outcome,[10],inactive
same,outcome,[11],inactive
same,outcome,[12],inactive
same,outcome,[13],inactive
same,outcome,[14],inactive
same,outcome,[15],inactive
same,outcome,[16],inactive
same,outcome,[17],inactive
